Cruzain Triton: cruzain (T. cruzi) inhibition with detergent | purified cruzain, Z-FR-AMC fluorescence, 0.01% Triton | Potency, µM, actives largely listed as inhibitors | 200,000 tested, 0.43% active; note: nearly all actives have a fitted effect of over 40% in size
Target sequence (P25779 123-467 limits assumed): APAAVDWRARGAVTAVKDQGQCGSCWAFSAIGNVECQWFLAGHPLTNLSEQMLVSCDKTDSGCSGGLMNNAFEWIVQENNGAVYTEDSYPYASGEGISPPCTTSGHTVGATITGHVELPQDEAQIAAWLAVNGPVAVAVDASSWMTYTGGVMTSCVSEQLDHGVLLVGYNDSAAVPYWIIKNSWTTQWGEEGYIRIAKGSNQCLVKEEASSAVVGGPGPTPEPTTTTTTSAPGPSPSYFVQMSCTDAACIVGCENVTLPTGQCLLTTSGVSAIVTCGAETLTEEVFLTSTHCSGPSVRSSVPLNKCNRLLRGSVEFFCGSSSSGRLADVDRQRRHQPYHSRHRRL
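In this qHTS format, compounds are incubated with 1.5 nM cruzain for 15 min at room temperature before 2 uM Z-FR-AMC is added. Release of AMC is followed at 360/450 nm, and progress is taken as the 60 s fluorescence difference.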
Cruzain noTriton: blocks cruzain activity in detergent-free assay. 200,000 tested, 2.3% active. purified cruzain, Z-FR-AMC fluorescence, no detergent. AID 1476. Potency, µM, hits mostly inhibitors. P25779; note: nearly all actives have a fitted effect of over 40% in size
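Purified cruzain at 1.5 nM, pre-incubated 15 min with compound at room temperature in 100 mM sodium acetate pH 5.5, 5 mM DTT, 0.00005% Triton X-100. Reaction started with 2 uM Z-FR-AMC; AMC fluorescence increase over 60 s gives rate.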
NS1 inh: blocks influenza NS1 protein function; Potency, µM (series often up to 46.1 µM); 270,000 tested, 0.4% active; calls by dose curve; note: actives are rising curves; nearly all actives have a fitted effect of over 50% in size
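S. cerevisiae expressing influenza A NS1, grown in glucose, washed, then diluted 1:100 into pH 6.0 -URA galactose medium with 23 nl compound. Growth recovery read as OD600; NS1-free strain serves as control.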
Large screens that a line does not name were inactive; ! = repeats disagree. The sample as a whole holds a higher share of hits than the screen did. Unless noted, calls come from the whole dose curve; as a rule, active = well fitted curve in the direction sought with a large enough effect; inconclusive = small, poorly fitted or top-dose-only effect, or another doubt; inactive = no such curve, though single readings can be large; an effect the other way counts as inactive or inconclusive.

COc1ccc(-c2cn3cccnc3n2)cc1F	Cruzain noTriton 20µM
O=C(O)C(O)(c1ccc(-c2ccccc2)cc1)c1ccc(-c2ccccc2)cc1	none
COc1ccc(N2CSC3=C(C#N)C(c4ccc(OC)c(OC)c4)CC(=O)N3C2)c(OC)c1 (stereo not drawn)	none
Cc1c(C(=O)N2CCC(C)CC2)c(S(=O)(=O)N2CCN(c3cccc(Cl)c3)CC2)c(C)n1C	Cruzain noTriton inconclusive (no result: NS1 inh)
Cc1cccc(NC(=O)c2cc3ccccc3oc2=O)c1	none (no result: Cruzain Triton, Cruzain noTriton)
O=C(Cn1cnc2onc(-c3ccc(F)cc3)c2c1=O)Nc1ccc(F)c(Cl)c1	none (no result: NS1 inh)
O=C(Nc1nc(-c2cc3ccccc3oc2=O)cs1)c1ccco1	none
O=C(CSc1ccc2ccccc2c1Br)Nc1cccc(S(=O)(=O)NC2=NCCCCC2)c1	Cruzain noTriton 20µM, NS1 inh inconclusive
Cc1ccc(S(=O)(=O)n2ccc(-c3cccc(OCc4c(F)cccc4Cl)c3)n2)cc1	Cruzain noTriton 7.94µM
CC(C)CCNC(=O)c1cc(-c2ccc(Br)s2)nc2ccccc12	Cruzain noTriton 3.2µM (no result: NS1 inh)
COc1ccc(N2CCC(CNC(=O)Nc3cccc(OC)c3)C2)cc1 (stereo not drawn)	Cruzain noTriton inconclusive
CCOC(=O)c1c(NC(=O)CSc2nnc3ccccn23)sc2c1CCC2	none
COc1ccc(C2c3cccn3CCN2S(=O)(=O)c2ccc([N+](=O)[O-])cc2)cc1 (stereo not drawn)	Cruzain noTriton 25µM (no result: NS1 inh)
CCOc1ccc(S(=O)(=O)Nc2ccc3c(c2)CCCN3S(=O)(=O)c2ccc(C)cc2)cc1	Cruzain noTriton inconclusive (no result: NS1 inh)
COc1ccc(-c2nc3nc(C)cc(Nc4cccc(C(F)(F)F)c4)n3n2)cc1	Cruzain noTriton 25µM (no result: NS1 inh)
COc1ccccc1NS(=O)(=O)c1cc(NC(=O)c2sccc2C)ccc1N1CCCC1	none (no result: Cruzain Triton, Cruzain noTriton)
CCn1cc(C(=O)N2CCN(c3ccccc3)CC2)c(=O)c2cc(S(=O)(=O)N(C)C3CCCCC3)ccc21	none (no result: NS1 inh)
COCCNC(=O)c1ccc2nc(CCc3ccccc3)oc2c1	none (no result: NS1 inh)
COc1ccc(/C=C2\N=C(C)N(c3ccc(C(=O)O)cc3)C2=O)cc1OC	none
CC1=C(C(=O)N2CCN(c3ccc(Cl)cc3)CC2)C2(CCC(C)CC2)OC1=O (stereo not drawn)	none (no result: NS1 inh)
COc1ccc(C(=O)Nc2noc3ccccc23)cc1	none (no result: NS1 inh)
CC(=O)Nc1ccc(NC(=O)CSc2nnc(NC(=O)C3CC(=O)N(c4ccccc4)C3)s2)cc1 (stereo not drawn)	none (no result: Cruzain Triton, Cruzain noTriton)
CCCCNc1nc(C)nc2c1nc(-c1ccccc1)n2CCCN(CC)CC	none (no result: NS1 inh)
COc1ccc(-c2cc(-c3cccs3)c(C#N)c(SCC(=O)NCc3ccccc3OC)n2)cc1	Cruzain noTriton inconclusive
COc1ccc(NC(=O)CN2C(=O)C(C)N=C(c3ccccc3)c3ccccc32)cc1OC (stereo not drawn)	Cruzain noTriton inconclusive (no result: NS1 inh)
CS(=O)(=O)N1CCC[C@@]2(CCN(c3ncccn3)C2)C1	none (no result: NS1 inh)
Cc1cccc(C(=O)Nc2ccccc2C(=O)OCC(=O)Nc2ccc(C#N)cc2)c1	Cruzain noTriton 32µM
O=C(OCc1nc2scc(-c3ccccc3)c2c(=O)[nH]1)c1cc(Cl)ccc1[N+](=O)[O-]	Cruzain noTriton 32µM
O=C(Nc1ccc(N2CCCC2)cc1)C(c1ccccc1)c1ccccc1	Cruzain noTriton 7.9µM
ClP(Cl)(Cl)(Cl)Cl	none (no result: NS1 inh)
Cc1ccc(C(=O)NCC(=O)OCC(=O)Nc2ccc(Cl)cc2C(F)(F)F)cc1C	Cruzain Triton 14µM, Cruzain noTriton inconclusive
COc1ccc2c(c1)C(c1ccccc1OC)CC(=O)O2 (stereo not drawn)	Cruzain noTriton inconclusive (no result: NS1 inh)
Cc1ccc(S(=O)(=O)n2ccc(-c3ccc(OCc4c(F)cccc4Cl)cc3)n2)cc1	Cruzain noTriton 31.6µM
Cc1ccc(NC(=O)COC(=O)c2ccccc2Nc2ccccc2)cc1	Cruzain noTriton inconclusive
CN(C)C(=O)CSc1nnc([C@@H](N)Cc2ccccc2)o1	Cruzain Triton 20µM, Cruzain noTriton 25µM
O=C1C2=C(Nc3ccccc3SC2c2ccc(C(F)(F)F)cc2)c2ccccc21 (stereo not drawn)	Cruzain noTriton 20µM (no result: NS1 inh)
Cc1cccc(Cn2c(=O)n(-c3cc(C)cc(C)c3)c(=O)c3oc4ccccc4c32)c1	none (no result: NS1 inh)
Nc1nc(Nc2ccc(Cl)cc2)nc2ccccc12	Cruzain Triton 28.2µM, Cruzain noTriton 10µM
Oc1c(/C=N/Nc2cccc3cccnc23)ccc2ccccc12	Cruzain noTriton 31.6µM
N#C/C(=C\C=C\c1ccccc1[N+](=O)[O-])c1nc(-c2ccc3c(c2)OCO3)cs1	Cruzain noTriton 20µM
O=C(NCc1ccc(Cl)cc1)c1cc(S(=O)(=O)N2CCCCC2)c[nH]1	Cruzain Triton inconclusive, Cruzain noTriton 20µM
NS(=O)(=O)c1ccc(-c2ccc([As](=O)(O)O)cc2)cc1	none
CN(CCOc1ccc(-c2ccn(S(=O)(=O)c3ccc(Cl)cc3)n2)cc1)c1ccccn1	none
Cc1ccsc1C(=O)OCC(=O)Nc1ccc(Cl)cc1C(F)(F)F	none
CCNC(=S)NNC(=O)c1cc(-c2ccc(OC)cc2)nc2ccccc12	none
CCN(c1ccc(C)cc1)S(=O)(=O)c1nnc(NC(=O)C2CCCCC2)s1	none (no result: NS1 inh)
Cc1cc(SCc2sc(-c3ccc(C(F)(F)F)c(F)c3)nc2C)ccc1OCC(=O)O	Cruzain noTriton inconclusive (no result: NS1 inh)
O=C(N/N=C/c1cccc2cccnc12)c1ccccc1O	none (no result: Cruzain Triton, Cruzain noTriton)
O=C(CSc1nc2ccccc2[nH]1)NC1CCCc2ccccc21 (stereo not drawn)	Cruzain Triton inconclusive
COc1ccc(Cl)cc1NC(=O)COC(=O)CNC(=O)c1ccc([N+](=O)[O-])c(C)c1	Cruzain Triton 20µM, Cruzain noTriton inconclusive
COCCNC(=O)Cn1c(=O)n(CCCCCC(=O)NCc2ccccc2Cl)c(=O)c2sccc21	none (no result: NS1 inh)
COc1ccc(-c2nnc(SCC(=O)Nc3cccc(F)c3)s2)cc1	none (no result: NS1 inh)
CCc1ccc(C2Sc3ccccc3NC3=C2C(=O)c2ccccc23)cc1 (stereo not drawn)	Cruzain noTriton inconclusive (no result: NS1 inh)
COCCn1c(=O)c(-c2cccs2)nc2cnc(N(C)C)nc21	none (no result: NS1 inh)
Cc1ccc(CN2CCSc3ccc(C(=O)N4CCOCC4)cc32)cc1	none (no result: Cruzain Triton, Cruzain noTriton)
COc1cccc(CNC(=O)c2cc(S(=O)(=O)N3CCCCC3)c[nH]2)c1	none
Cc1cccc(C)c1NC(=O)COc1ccc2c(C)c(Cc3ccccc3)c(=O)oc2c1C	Cruzain noTriton 13µM
Cc1ccc2c(c1[N+](=O)[O-])C(=O)c1ccccc1C2=O	none (no result: NS1 inh)
Cc1cccc(N2CCN(Cc3cc(=O)oc4cc(C)ccc34)CC2C)c1 (stereo not drawn)	none (no result: NS1 inh)
COc1ccc(C(=O)N/N=C/c2ccc(OC(=O)c3cccs3)cc2)cc1	Cruzain noTriton inconclusive
COc1ccc2[nH]cc(CCNc3ncncc3-c3ccccc3C)c2c1	none (no result: NS1 inh)
CCOC(=O)c1c(NC(=O)CSc2c[nH]c3ccccc23)sc2c1CCCC2	Cruzain noTriton 25µM
COc1ncc2nc(-c3ccccc3)c(=O)n(-c3ccccc3)c2n1	none (no result: NS1 inh)
CCSc1nc(-c2ccc(OC)cc2)cc(-c2ccccc2)c1C#N	none
CCc1ccc(NC(=O)Cn2c(=O)n(Cc3ccc4c(c3)OCO4)c(=O)c3oc4ccccc4c32)cc1	none (no result: NS1 inh)
CCOC(=O)CNC(c1ccccc1)c1cc(Br)ccc1NC(=O)c1ccc(Cl)cc1 (stereo not drawn)	none (no result: NS1 inh)
O=C1C2C3C=CC(C3=C(c3ccccc3)c3ccccc3)C2C(=O)N1CCO (stereo not drawn)	Cruzain noTriton inconclusive
Cc1ccc(NC(=O)c2nn(C34CC5CC(CC(C5)C3)C4)cc2[N+](=O)[O-])cc1	Cruzain noTriton inconclusive
CC1=CC(C)(C)Nc2ccccc21	Cruzain noTriton 16µM!
O=c1oc2ccccc2cc1-c1csc(Nc2nc3c(F)cccc3s2)n1	Cruzain noTriton 32µM
CC(C)CCNC(=O)c1cc(-c2cccs2)nc2ccccc12	none (no result: Cruzain Triton, Cruzain noTriton)
COc1ccc2c(c1)c1c(c(=O)n(Cc3ccccc3)c(=O)n1CC(=O)Nc1ccccc1F)n2C	none (no result: NS1 inh)
O=C(Nc1nccs1)c1c(O)c2c(n(Cc3ccco3)c1=O)CCCC2	none (no result: Cruzain Triton, Cruzain noTriton)

Screening results as filed in PubChem.
